Compound activity deposited in PubChem by National Center for Advancing Translational Sciences (NCATS).
An excerpt weighted towards active compounds, which were near 2.8% of everything screened.
POLI inh: qHTS for Inhibitors of Polymerase Iota | Pol iota fluorescent replication assay, 10 min | Potency, µM (highest dose often 115 µM), hits mostly inhibitors | actives 1% (n = 390,000) | AID 588590, 2011
Target sequence (Q9UNA4 whole entry, looked up): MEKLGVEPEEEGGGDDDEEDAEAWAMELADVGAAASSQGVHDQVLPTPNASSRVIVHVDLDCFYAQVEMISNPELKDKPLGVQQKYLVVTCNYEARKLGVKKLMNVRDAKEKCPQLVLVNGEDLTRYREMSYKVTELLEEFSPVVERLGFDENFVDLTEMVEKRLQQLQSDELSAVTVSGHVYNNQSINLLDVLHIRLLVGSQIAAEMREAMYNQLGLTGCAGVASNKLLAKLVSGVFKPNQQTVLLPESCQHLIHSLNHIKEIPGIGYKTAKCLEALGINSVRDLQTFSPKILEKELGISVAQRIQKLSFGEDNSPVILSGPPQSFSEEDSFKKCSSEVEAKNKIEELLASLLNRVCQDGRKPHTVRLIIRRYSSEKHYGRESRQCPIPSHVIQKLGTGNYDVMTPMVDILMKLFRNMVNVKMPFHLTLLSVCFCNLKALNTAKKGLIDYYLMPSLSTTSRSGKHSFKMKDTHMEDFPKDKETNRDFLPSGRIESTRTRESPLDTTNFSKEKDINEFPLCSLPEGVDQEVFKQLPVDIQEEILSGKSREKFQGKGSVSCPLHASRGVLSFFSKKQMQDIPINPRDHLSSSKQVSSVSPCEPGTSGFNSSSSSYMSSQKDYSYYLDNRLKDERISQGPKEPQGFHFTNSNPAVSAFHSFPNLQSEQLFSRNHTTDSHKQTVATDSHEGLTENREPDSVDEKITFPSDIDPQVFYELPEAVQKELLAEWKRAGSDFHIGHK
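Fluorescent replication assay read twice, at 0 min and 10 min after adding 50 nM (final) substrate. Enzyme (10 nM) and compounds were first incubated 15 min at room temperature; enzyme-free buffer wells were negative controls.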
Pol beta inh: qHTS Assay for Inhibitors of DNA Polymerase Beta; Pol beta primer extension/strand displacement, fluorescence kinetic; Potency, µM (highest dose often 114 µM), actives largely listed as inhibitors; actives 1.3% (n = 340,000); AID 485314, 2010; P06746
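Homogeneous kinetic assay of primer extension and strand displacement by 10 nM Pol beta, preincubated 15 min at room temperature with compound before 50 nM substrate (final) was added. Read at 0 and 10 min; four-parameter Hill fit.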
Pol eta inh: qHTS for Inhibitors of Polymerase Eta; recombinant Pol eta, fluorescent DNA replication assay; actives 1.2% (n = 390,000); DNA polymerase eta (Homo sapiens), Q9Y253; Potency, µM (doses to about 114 µM), usual class: inhibitors
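Pol eta (10 nM) was preincubated with compounds for 15 min at room temperature, after which fluorescent replication substrate (50 nM final) was added to start the reaction. Fluorescence was read kinetically at 0 and 10 min.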
PI5P4K alpha inh: qHTS for Inhibitors of phosphatidylinositol 5-phosphate 4-kinase (PI5P4K) | Phosphatidylinositol 5-phosphate 4-kinase type-2 alpha (Homo sapiens), P48426 | PI5P4Kalpha enzyme, ADP-Glo luminescence, 60 min; stronger effect = lower value | max response, % | actives 1.2% (n = 330,000); active = max response of -50% or lower; inconclusive = between -30% and -50%; inactive = -30% or higher; note: value at the top dose of about 77 µM
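Compounds were pin-transferred onto PI5P4Kalpha and substrate in HEPES pH 7.4 buffer with EGTA, CHAPS and 5% DMSO. ATP (5 microM final) started the reaction, which ran 60 minutes at room temperature before ADP-Glo detection.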
WRN helicase inh: qHTS for Inhibitors of WRN Helicase. Bifunctional 3'-5' exonuclease/ATP-dependent helicase WRN (Homo sapiens), Q14191. WRN helicase unwinding, fluorescent forked duplex, kinetic. Potency, µM (titrated, usually from 114 µM), hits mostly inhibitors. actives 0.46% (n = 360,000). AID 651768, 2012; note: nearly all actives have a fitted effect of over 55% in size
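Kinetic fluorescence helicase assay: unwinding of a quenched forked DNA duplex (100 nM final) with 2 mM ATP final raises red fluorescence (525/598 nm). Compounds sat 15 min at room temperature with 20 nM WRN beforehand.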
Pol kappa inh: qHTS for Inhibitors of Polymerase Kappa. DNA polymerase kappa (Homo sapiens), Q9UBT6. purified Pol kappa, fluorescent DNA synthesis assay, 10 min. Potency, µM (doses to about 107 µM), hits mostly inhibitors. actives 0.53% (n = 400,000)
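Readout: fluorescence, taken kinetically at 0 and 10 min. Conditions: 10 nM Pol kappa, 15 min RT compound preincubation, 50 nM substrate final. Controls: enzyme-free buffer wells.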
Each line names hits and unclear results; the compound was inactive in the other large screens. Unless noted, calls come from the whole dose curve; as a rule, active = well fitted curve in the direction sought with a large enough effect; inconclusive = small, poorly fitted or top-dose-only effect, or another doubt; inactive = no such curve, though single readings can be large; an effect the other way counts as inactive or inconclusive.

CC1CCN(c2ccc(NC(=O)c3ccc([N+](=O)[O-])o3)cc2)CC1	none (no result: Pol beta inh)
COC(=O)CCCC1=CC2=CC(=O)C(C)(OC(=O)C3CCCC3)C(=O)C2=CO1 (stereo unspecified)	POLI inh 22µM, Pol beta inh 45µM, Pol eta inh 20µM, PI5P4K alpha inh inconclusive, WRN helicase inh inconclusive, Pol kappa inh inconclusive
CCOc1ccc(NC(=O)CC2C(=O)N(c3ccccc3)C(=O)N2Cc2cccc(OC)c2)cc1 (stereo unspecified)	none (no result: PI5P4K alpha inh, WRN helicase inh)
COC(=O)c1ccccc1NC1=C/C(=N\S(=O)(=O)c2cccs2)c2ccccc2C1=O	POLI inh 1.4µM, PI5P4K alpha inh inconclusive
O=C(COC(=O)c1cc(=O)[nH]c2ccccc12)NCc1cccs1	none
CNc1ccc(C=O)cc1Cl	none (no result: Pol beta inh, Pol eta inh, PI5P4K alpha inh, WRN helicase inh)
Nc1cccc2nc3ccccc3cc12	Pol beta inh 8.9µM
CC1CC(C)CN(C(C(=O)NC2CCCCC2)c2cc3ccccc3o2)C1 (stereo unspecified)	none (no result: POLI inh, Pol beta inh, Pol eta inh, Pol kappa inh)
O=S(=O)(O)c1c(NS(=O)(=O)c2ccccc2)ccc2ccccc12	none (no result: Pol beta inh, Pol eta inh, PI5P4K alpha inh, WRN helicase inh)
CCC(=O)c1ccc(OCC(=O)OCC(=O)NC2CCCCCCC2)cc1	none
Cc1cc(=O)cc2oc3cc(N)c(-c4c(C)cc(O)cc4O)c(C)c3nc1-2	Pol kappa inh 4.47µM (no result: POLI inh, Pol beta inh, Pol eta inh, PI5P4K alpha inh, WRN helicase inh)
COC(=O)c1ccccc1CSc1nsc(/C=C/N(C)C)c1C#N	Pol eta inh inconclusive, PI5P4K alpha inh -56.9
CCC(Sc1nnc(-c2ccc(OC)c(OC)c2)c(-c2ccc(OC)c(OC)c2)n1)C(=O)NC1CCCC1 (stereo unspecified)	none (no result: PI5P4K alpha inh, WRN helicase inh)
CCOc1cc(/C=C(\C#N)c2[nH]nc(N)c2C#N)ccc1O	Pol beta inh inconclusive, Pol eta inh inconclusive, PI5P4K alpha inh -65
COc1ccc(C(=O)c2cn(CC(=O)Nc3ccc4c(c3)OCO4)c3ccc(OC)cc3c2=O)cc1	Pol eta inh inconclusive (no result: PI5P4K alpha inh, WRN helicase inh)
COc1ccc(C(=O)Nc2cccc([N+](=O)[O-])c2)cc1Br	Pol eta inh inconclusive (no result: Pol beta inh)
C/C(=N/NC(=O)CNC(=O)c1ccccc1F)c1ccc2c(c1)CCCC2	PI5P4K alpha inh -66.8
CN1C(=O)c2ccccc2Sc2ccc(NC(=O)Cc3c(F)cccc3Cl)cc21	POLI inh inconclusive, Pol beta inh 20µM (no result: PI5P4K alpha inh, WRN helicase inh)
Nc1nc(SCC(=O)N2N=C3/C(=C/c4ccco4)CCCC3C2c2ccco2)n[nH]1 (stereo unspecified)	POLI inh 45µM, Pol eta inh inconclusive, PI5P4K alpha inh -52
CCOc1ccccc1CNC(=O)c1ccc2nc(CCc3ccccc3)oc2c1	none (no result: PI5P4K alpha inh, WRN helicase inh)
COc1ccc(Cl)cc1NC(=O)c1c(NCc2cccs2)sc2c1CCC(C)C2 (stereo unspecified)	Pol eta inh inconclusive (no result: PI5P4K alpha inh, WRN helicase inh)
Cc1ccc(N2CC(C(=O)Nc3ccc(S(=O)(=O)NCC4CCCO4)cc3)CC2=O)cc1 (stereo unspecified)	POLI inh inconclusive, Pol beta inh 56µM
CCOc1ccccc1C=C1SC(=S)NC1=O	Pol eta inh inconclusive, PI5P4K alpha inh -66 (no result: Pol beta inh)
Clc1ccc2c(N/N=C/c3cccnc3)ccnc2c1	POLI inh inconclusive, Pol beta inh inconclusive
CC(=O)N1CCc2cc(Br)cc(S(=O)(=O)N3CCC(C(=O)Nc4ccc(C(C)C)cc4)CC3)c21	POLI inh 35µM, Pol kappa inh inconclusive (no result: PI5P4K alpha inh, WRN helicase inh)
COc1ccc(C(C)=NNc2ccc([N+](=O)[O-])cc2S(=O)(=O)Nc2ccccc2C(=O)O)c(OC)c1	Pol eta inh 45µM, PI5P4K alpha inh inconclusive (no result: Pol beta inh)
N#C/C(=C/c1cccn1-c1cccc(C(=O)O)c1)c1ccc(F)cc1	POLI inh 25.1µM, Pol beta inh 31.6µM, Pol eta inh 25.1µM, Pol kappa inh inconclusive
Cn1c(-c2ccccc2)c(/C=N/NC(=O)c2cccnc2)c2ccccc21	Pol beta inh 56µM
O=C(/C=C/c1ccc(/C=C/C(=O)Nc2ccc(C3=NCCN3)cc2)cc1)Nc1ccc(C2=NCCN2)cc1	Pol kappa inh 18.9µM (no result: POLI inh, Pol beta inh, Pol eta inh, PI5P4K alpha inh, WRN helicase inh)
NCC1OC(O[C@H]2[C@H](O)[C@@H](OC3C(O)C(N)CC(N)C3OC3OC(CO)C(O)C(O)C3N)O[C@@H]2CO)C(N)C(O)C1O (stereo partly specified)	none (no result: POLI inh, Pol beta inh, Pol eta inh, PI5P4K alpha inh, WRN helicase inh)
Cc1cc(=O)[nH]c(Nc2cccc(C(F)(F)F)c2)n1	none
CC(=O)c1ccc(OCC(O)CN2CCN(CCN3C(=O)c4cccc5cccc(c45)C3=O)CC2)cc1 (stereo unspecified)	POLI inh inconclusive, Pol beta inh 14.1µM, Pol eta inh inconclusive
COc1cc(-c2nc(=S)[nH][nH]2)cc(OC)c1OC	POLI inh inconclusive, PI5P4K alpha inh -79, WRN helicase inh inconclusive
O=C(O)c1ccc(Nc2ncnc3scc(-c4ccccc4)c23)cc1	none
O=C(Nc1ccc(-c2nc3ccccc3o2)c(O)c1)c1cc(-n2cnnc2)ccc1Cl	POLI inh inconclusive, Pol beta inh 35.5µM (no result: PI5P4K alpha inh)
CN(N)C(=S)NCc1ccccc1	none (no result: PI5P4K alpha inh)
Cc1ccc(N2CCN(C3=NC(=O)/C(=C\c4cn[nH]c4-c4ccccc4)S3)CC2)cc1	none
CC1C/C(=N\NC(N)=S)c2cc(Cl)ccc2S1 (stereo unspecified)	POLI inh 79µM
COc1ccc(C(C(=O)NC2CCCCC2)n2c(=O)c(-c3ccco3)nc3ccccc32)cc1 (stereo unspecified)	PI5P4K alpha inh inconclusive (no result: POLI inh, Pol beta inh, Pol eta inh, Pol kappa inh)
CCOC(=O)C1=C(OCc2ccc(Cl)cc2)C2C=C(C)C=CC2N=C1 (stereo unspecified)	Pol beta inh 45µM
O=C(Nc1n[nH]c(=S)s1)c1ccco1	POLI inh inconclusive, PI5P4K alpha inh -61, Pol kappa inh 56µM
CCOC(=O)C1C(c2ccc(O)c(OC)c2)NC(=O)NC1(O)C(F)(F)F (stereo unspecified)	none
O=C(O)c1ccc(/C=C2\SC(=S)N(NC(=O)c3ccccc3[N+](=O)[O-])C2=O)cc1	POLI inh inconclusive, PI5P4K alpha inh inconclusive, Pol kappa inh inconclusive
CCc1ccccc1NC(=O)CSC1=C(C#N)C(c2ccc3c(c2)OCO3)C2=C(CCCC2=O)N1 (stereo unspecified)	Pol beta inh 22µM (no result: PI5P4K alpha inh)
CCOc1cc(/C=C(\C#N)C(=O)Nc2cccc(C(=O)O)c2)cc(Br)c1OC(=O)c1ccc(OC)cc1	POLI inh inconclusive, Pol beta inh 15.8µM, Pol eta inh 79.4µM, PI5P4K alpha inh inconclusive, WRN helicase inh inconclusive, Pol kappa inh inconclusive
O=S1(=O)CCOC[C@H](c2ccccc2)N1Cc1ccc(Cl)c(Cl)c1	none (no result: Pol beta inh, Pol eta inh, PI5P4K alpha inh, WRN helicase inh)
CCN(CC)c1cc(C)c2cc(NC(=O)c3cc(OC)cc(OC)c3)ccc2n1	none (no result: PI5P4K alpha inh, WRN helicase inh)
